The record followed here is ChEMBL document CHEMBL4513216, “Probing the Open Global Health Chemical Diversity Library for Multistage-Active Starting Points for Next-Generation Antimalarials” (ACS Infect Dis, 2020).

Screen size: about 69,000 compounds; about 8,600 (12%) showed an effect of 50% or more. Only a selection was taken, and strong results are over-represented in it overall.

This assay relates to Plasmodium berghei. Nature of the assay: Screen against P. berghei liver stage (PbLuc), transformed with Luciferase, at 10uM. It is filed as functional, HepG2. To be noted: tested at 10 uM.
As for `N#Cc1ccc(F)c(CNC(=O)NCCC(=O)NC2CCCC2)c1`, the INHIBITION is given as 22.5%.

Take `CC(C)N1CC(C(=O)NCc2cccnc2-n2cccn2)CC1=O` (stereo not drawn): the INHIBITION turned out to be 6.2475%.

`Cc1ccc(C(=O)NC2CCN(Cc3noc(CC(C)C)n3)CC2)s1`: the INHIBITION came out at 71.8%.

Consider `CC(=O)N1CCCC1c1cccc(Cc2ccccc2Cl)n1` (stereo not drawn), for which the INHIBITION amounted to 38.2%.

For `Cc1ccc(CC(=O)NC(C)C(=O)N2CCS(=O)(=O)CC2)s1` (stereo not drawn), the INHIBITION is recorded as 76.2%.

As to `Cc1ccc(CN2CCC3(CCC3NS(=O)(=O)c3ccccc3)CC2)o1` (stereo not drawn), the INHIBITION is -12.4%.

Regarding `CC(C)NC(=O)N1CCC2(CC(=O)N(c3ccsc3)C2)C1` (stereo not drawn), the INHIBITION came out at 48.2%.

As to `CCc1ncnc2c1CCN(Cc1cccs1)CC2`, the INHIBITION amounted to 13.7%.

`Cc1nnsc1C(=O)N1C[C@@H]2CC[C@H]1CN(c1cnccn1)C2`: the INHIBITION worked out at 4.35%.

For `CCNc1cc2c(nn1)CCN(C(=O)C1Cc3ccccc3O1)C2` (stereo not drawn), the INHIBITION turned out to be 18.6%.

As to `Cc1ccc(NC(=O)c2coc(C)n2)c(C)c1`, the INHIBITION is 62.3%.

For the compound `CN1CCN(C(=O)c2cccn2C)c2ccccc2C1`, the INHIBITION came out at -39.2%.

Take `COc1ccc(CC(=O)N2CCN(c3nccn3C)CC2)cc1`: the INHIBITION stood at 40%.

Regarding `CCOc1c(Cl)cccc1NCc1cc(C)on1`, the INHIBITION was -10.2%.

Regarding `O=C(NCCc1nccs1)c1n[nH]c2c1CCC2`, the INHIBITION was determined as -147%.

As for `COc1ccc(NC(=O)NC(C)Cc2ccco2)cn1` (stereo not drawn), the INHIBITION is on record as -41.2%.

As to `O=C(O)C(c1ccc(O)cc1)N1CCC(N2CCSCC2)CC1` (stereo not drawn), the INHIBITION was 18.6%.

As for `Cc1nnc([C@@]23CCO[C@@H]2CCN(Cc2scnc2C)C3)o1`, the INHIBITION is on record as 10.4%.

`CCc1c(C)nn(CCNC(=O)c2cc(C3CC3)n[nH]2)c1C`: the INHIBITION was -40.7%.

For the compound `Cc1ccc2cc(C3(O)CCN(C(=O)CSC(C)C)CC3)ccc2n1`, the INHIBITION is on record as 81.6%.

Take `CC(=O)N1CCCC1c1nnc2n1CCCCC2` (stereo not drawn): the INHIBITION is -2.37%.

Take `O=C(c1cc[nH]n1)N1CC[C@@H]2CN(Cc3ccncc3)S(=O)(=O)[C@@H]2CC1`: the INHIBITION amounted to 26.5%.

For the compound `c1cncc(CN(Cc2ccc(-n3ccnc3)cc2)CC2CCCO2)c1` (stereo not drawn), the INHIBITION was 23.2%.

`Cc1cc(C2CCCN(CC(=O)Nc3nc4c(s3)CCC4)C2)n[nH]1` (stereo not drawn): the INHIBITION was found to be 75.8%.

`CC(N1CCN(C(=O)NCc2cccc(C#N)c2)CC1)C(F)(F)F` (stereo not drawn): the INHIBITION came to 56.7%.

Turning to `CN1CCOC(c2cncc(CCC(N)=O)n2)C1` (stereo not drawn), the INHIBITION stood at -0.232%.

In the case of `Cc1cnc(N2CCC3(CC2)CC3CN(C)Cc2cccnc2)nc1` (stereo not drawn), the INHIBITION is reported as 71.6%.

`Cc1ccc(CCN2CCC(N(C)Cc3noc(C4CC4)n3)C2)cc1` (stereo not drawn): the INHIBITION is listed as 27.9%.

As for `Cc1nn(C)c(C)c1S(=O)(=O)N(C)Cc1nn(C)c(Cl)c1Cl`, the INHIBITION is listed as 54.5%.

As to `COc1ccc2c(c1)CC(NCc1cccc(NC(C)=O)c1)CC2` (stereo not drawn), the INHIBITION came to 59.1%.

`Cc1nccn1-c1ccc(N2CCC(NC(C)C(C)C)CC2)cc1` (stereo not drawn): the INHIBITION was 25.8%.

Take `CCN1C[C@@H]2[C@@H](OC)CCN(S(=O)(=O)c3ccccc3)[C@@H]2C1`: the INHIBITION is 17.6%.

For `O=C(c1ccco1)N1C[C@@H]2CCN(c3cccnc3)C[C@@H]2C1`, the INHIBITION turned out to be 90.5%.

With `CC1c2ncc(CN3CCN(C)CC3)n2CCN1Cc1ccc(F)cc1` (stereo not drawn), the INHIBITION is 11.5%.

With `CCn1nc(CNC(C)(C)CO)c(-c2ccccc2)n1`, the INHIBITION is 20.9%.

Consider `O=C(CN1CCC(c2ccnn2CCO)CC1)NCC1CC1`, for which the INHIBITION is given as 33.3%.

In the case of `CN1CCCCC1c1ncc2c(n1)CCN(CCCc1ccccc1)C2` (stereo not drawn), the INHIBITION amounted to 26.8%.

`O=C(CSc1nnc[nH]1)NCc1cccs1`: the INHIBITION is on record as -95.7%.

Regarding `Cn1cc(CN2CCCC23CCN(C(=O)c2ccccc2)CC3)cn1`, the INHIBITION is -9.18%.

Consider `Oc1nnc(-c2cccs2)c2sc(N3CCCC3)nc12`, for which the INHIBITION is recorded as 47.7%.

Take `O=C(O)c1cc(S(=O)(=O)Nc2cnn(C3CCOCC3)c2)ccc1F`: the INHIBITION is listed as 29.3%.

As to `CC(C)O[C@H]1CN(Cc2cnc3c(-c4ccccc4)cnn3c2)C[C@@H]1O`, the INHIBITION was determined as 8.74%.

`Fc1ccc(-c2n[nH]cc2-c2ccnc(NCCN3CCCC3)n2)cc1`: the INHIBITION worked out at 35.3%.

Regarding `COc1cc2cc(C)c(SCCN3CCCCC3)nc2cc1OC`, the INHIBITION is recorded as 51.7%.

Regarding `Cc1nn(C)c2nc(NC(C)c3n[nH]c(=O)[nH]3)sc12` (stereo not drawn), the INHIBITION stood at 28.5%.

Consider `FC1(F)CCN(Cc2ccccn2)CC12CCN(c1ncccn1)C2` (stereo not drawn), for which the INHIBITION is reported as 47.5%.

Turning to `COc1c(CNCCC(=O)NC2CCCC2)c(C(C)C)nn1C`, the INHIBITION is reported as 21%.

As for `Cc1cc(C(=O)N(C)Cc2cnn(C)c2C)n(C)n1`, the INHIBITION is given as 68.9%.

As to `COC(=O)c1cc(C(=O)N2CCC(OC)CC2)n(-c2ccccc2)n1`, the INHIBITION turned out to be -12.33%.

On to `Cc1ncc(C(=O)N2CCCN(Cc3ccccc3F)CC2)c(O)n1`, for which the INHIBITION is 34.9%.

For the compound `CC(NC(=O)c1ccsc1)c1ccc2c(c1)NC(=O)CO2` (stereo not drawn), the INHIBITION turned out to be 29.25%.

On to `O=C(c1cc[nH]n1)N1CC[C@@H]2CN(Cc3ccccc3)S(=O)(=O)[C@@H]2CC1`, for which the INHIBITION is recorded as -23.3%.

For the compound `COC(=O)CSCc1noc(-c2ccc(C)cc2)n1`, the INHIBITION was 91.3%.
